# Reference: PubChem BioAssay AID1878 (Sanford-Burnham Center for Chemical Genomics, 2009)
# In all, about 1,000 compounds went through this assay and about 200 (20%) were called active. These entries were drawn from the full list. Results with a measured potency or affinity are listed apart. Unmarked numbers belong to inactive results. Cut-off read from the data, not from the text of the source: active = inhibition above about 55%; inactive = the rest.
# Target: Dual specificity protein phosphatase 3 (Homo sapiens) (UniProt P51452)
# Assay: VHR1 phosphatase inhibitors, biochemical (AID 1878)
# Conditions: recombinant VHR phosphatase, fluorogenic substrate; at 13.3 µM; active compounds read high
# Chain of Dual specificity protein phosphatase 3 (Homo sapiens) (P51452 whole entry, looked up): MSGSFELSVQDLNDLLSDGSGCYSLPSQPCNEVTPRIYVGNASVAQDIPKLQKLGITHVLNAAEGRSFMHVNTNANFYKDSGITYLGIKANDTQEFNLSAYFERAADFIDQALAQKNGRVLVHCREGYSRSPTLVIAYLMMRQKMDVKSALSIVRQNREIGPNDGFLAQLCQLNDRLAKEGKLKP
row,SMILES,inhibition
1,Cc1nnc(NC(=O)c2cccc(Br)c2)s1,4%
2,Cc1ccc(-n2cccn2)c([C@@H]2C[C@H]3CN(C)C(=O)[C@]34CCCN24)c1,-6.3%
3,Cc1ccc(CN2C(=O)CC(Nc3ccc(N4CCOCC4)cc3)C2=O)cc1 (centres undefined),1.9%
4,COC(=O)C1(C)NC(c2ccc(Cl)cc2)C2C(=O)N(c3ccccc3)C(=O)C21 (centres undefined),-6.5%
5,CCOc1ccc(CNC(=O)C(=O)c2cn(CC(=O)N3CCOCC3)c3ccccc23)cc1OC,-5.3%
6,C=CCNC(=O)N1c2ccccc2Sc2ccccc21,26.2%
7,Cc1ccc2c(c1)N(CC(=O)NCCCN1CCCCC1)C(=O)CO2,2.3%
8,O=C(Cn1cnc2c(oc3nc4c(cc32)CCCC4)c1=O)Nc1cccc(Cl)c1,37.7%
9,CC(C)CCN1CCC(n2nccc2NC(=O)C2CCOC2)CC1 (centres undefined),-5.2%
10,O=C(O)C1Nc2c(Cl)cc(Cl)cc2C2C=CCC12 (centres undefined),89.8% (active)
11,NC(=O)NC(=O)C(Nc1ccc(N2CCCCC2)cc1)c1ccccc1 (centres undefined),3.2%
12,COc1cc(C(=O)N2CCc3ccccc32)c([N+](=O)[O-])cc1OC,26.5%
13,CC(C)c1cc(N=NC(N)=O)cc(C(C)C)c1O,0.5%
14,O=S(=O)(Nc1ccc(Cl)cc1)c1ccc(N2CCOCC2)c(NC(=S)NCCN2CCOCC2)c1,57.1% (active)
15,CSc1ncc(C(=O)Nc2ccccc2Cl)c(C)n1,-1.1%
16,CC#CC#Cc1cccc(=O)o1,42.9%
17,C=C(C)CCC(C)N1CCC(n2nccc2NC(=O)CCCc2ccccc2)CC1 (centres undefined),-2.3%
18,CC(C)(C)SC(=O)C[C@@H]1NS(=O)(=O)OC2CCCCC21 (some centres undefined),24.7%
19,CCOC(=O)c1ccc(NCCc2ccc(OC)c(OC)c2)c(N)c1,33%
20,O=C(Cn1c(=O)c2c3c(sc2n(Cc2ccccc2)c1=O)CCCC3)NCCO,-0.2%

row,SMILES,inhibition
1,O=C(NCCc1ccccc1)C1CC(=O)N(CCc2ccccc2)C1 (centres undefined),-8.3%
2,CC(C(=O)Nc1cccc(S(=O)(=O)N2CCOCC2)c1)N1CCN(C)CC1 (centres undefined),-1.7%
3,COc1cc(C(C)=O)ccc1OCC(O)CN1CCN(c2ccc(F)cc2)CC1 (centres undefined),-0.4%
4,Nc1ncc(Br)cc1S(=O)(=O)NCCC(=O)NCc1ccc(F)cc1,4.1%
5,CCc1nn(CC(=O)NCc2ccccc2Cl)c(=O)c2cccn12,17.5%
6,O=C(CCNS(=O)(=O)c1ccccc1)N1CCCCCC1,7.7%
7,CN(C)S(=O)(=O)c1ccc(C(=O)N2CC(=O)Nc3ccc(F)cc3C2c2ccc(F)cc2)cc1 (centres undefined),26.6%
8,COc1cc(/C=N/Nc2ccc([N+](=O)[O-])cn2)cc(OC)c1O,-5.7%
9,N#C/C(=C\c1ccc(OCc2ccc(Br)cc2)cc1)C(=O)Nc1cccc(C(=O)O)c1,87.5% (active)
10,CCCCCc1nnc(NC(=O)Cc2ccc([N+](=O)[O-])cc2)s1,4.4%
11,Cn1c(/C=C/c2ccc(Cl)cc2Cl)c([N+](=O)[O-])c(=O)n(C)c1=O,20.2%
12,NC(=S)N=Nc1ccc(NN=C(N)N)cc1,40.2%
13,COc1ccccc1N1CCN(C2CCCN(C(=O)CCc3cnccn3)C2)CC1 (centres undefined),-1.8%
14,O=C(N/N=C/c1cc(Br)cc([N+](=O)[O-])c1O)c1ccc(NC(=O)c2ccc(F)cc2)cc1,95.6% (active)
15,CC1CCN(Cc2nnnn2CCCC(=O)N(C)C(C)c2ccccn2)CC1 (centres undefined),7.9%
16,Cn1c2ccccc2c(=O)c2ccc(C#Cc3ccccn3)cc21,75.5% (active)
17,Cc1cc2nc3s/c(=C/c4ccc(-c5ccccc5C(=O)O)o4)c(=O)n3c2cc1C,74.7% (active)
18,COc1ccc(C(=O)N2CCCCCCC2)cc1OC1CCN(C(C)C)CC1,-3.1%
19,CC(=O)NC(Cc1ccc(F)cc1)C(=O)NC1CCN(S(=O)(=O)c2ccccc2)CC1 (centres undefined),41%
20,CCCC(=O)Nc1c(-c2ccc(C)cc2)c(=O)c2ccccc2n1C,2.1%

row,SMILES,inhibition
1,Nc1c2c(nc3c1CCCC3)CCCC2 (tested in a mixture with another compound),-12.1%
2,CCC(=O)N1CCc2cc(S(=O)(=O)CCC(=O)NCc3ccc(OC)cc3)ccc21,20%
3,O=[N+]([O-])c1ccc(N2N=C(c3ccccc3)CC2c2ccccc2O)cc1 (centres undefined),6%
4,O=C(c1ccc(NC2=NC3CS(=O)(=O)CC3S2)cc1)N(CCO)Cc1ccccc1 (centres undefined),0.9%
5,Cc1ccc(S(=O)(=O)N2CCCCC2)c2nsnc12,-2%
6,CSc1ncc(C(=O)Nc2ccccc2C)c(C)n1,6.2%
7,O=C(O)CCCNc1cc(N2CCC3(CC2)OCCO3)c2noc3c2c1C(=O)c1ccccc1-3,12.8%
8,CC(=O)NCCC(=O)N(C)CC1CCN(CCc2cccc(C(F)(F)F)c2)CC1,-21.4%
9,c1cncc(-c2nc(-c3ccc4c(c3)OCCO4)cs2)c1,-10.9%
10,COc1ccc(CN2C(=O)c3cccnc3C2=O)cc1S(=O)(=O)NC1CCCCC1,-2.5%
11,COc1ccc(S(=O)(=O)N2CCCC(C(=O)NCC3CCCO3)C2)cc1C (centres undefined),-4.1%
12,CC(C)NC(=O)CN1C(=O)CSc2ccc(S(=O)(=O)N3CCCC3)cc21,15.9%
13,COc1ccccc1N1CCN(C2CCCN(Cc3cc(F)cc(F)c3)C2)CC1 (centres undefined),-2.1%
14,CCC(=O)Nc1c(-c2ccc(Cl)cc2)c(=O)c2ccccc2n1C,-1.5%
15,N#Cc1c(N2CCCC2)nc(N)c2c(N)nc(N3CCCC3)cc12,78.3% (active)
16,O=C1CCC(C(=O)N2CCCC2)CN1Cc1cccc(C(F)(F)F)c1 (centres undefined),-14.6%
17,CN(C)C(CNC1CC(C)(C)NC(C)(C)C1)c1cccc(F)c1 (centres undefined),12.5%
18,COc1cccc2[nH]c3c(=O)[nH]cnc3c12,-1.7%
19,Cn1nnc2cc(C(=O)Nc3ccccc3F)ccc21,-4.2%
